Sampled rows, rich in hits. Any-hit rate of the full collection: about 3.6%.
Sfp PPTase inh: Sfp phosphopantetheinyl transferase inhibition | Q9F4F7 | Biochemical Sfp PPTase activity, qHTS | Potency, µM, for the others: largest response in the series, negative = inhibition, hits mostly inhibitors | 310,000 tested, 3.5% active;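 also: the enzyme is Sfp with the accession as filed and its product quenches rhodamine fluorescence; 0% = enzyme reaction without inhibitor and -100% = no enzyme wells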
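Fluorescence-quenching assay: 15 nM Sfp-PPTase preincubated 15 min at room temperature with compound, then 5 uM rhodamine-CoA and 12.5 uM BHQ-2-labelled YbbR peptide added. Fluorescence (ex 525/em 598 nm) read at start and after 30 min; difference gives rate.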
JMJD2E inh: inhibitors of human JMJD2E histone demethylase. JMJD2E catalytic domain, FDH-coupled NADH fluorescence (FDH is formaldehyde dehydrogenase). Potency, µM (top dose mostly 57.1 µM), inactives show at the highest dose activity change, negative = inhibition, actives largely listed as inhibitors. 230,000 tested, 1.6% active. AID 2147; active = well fitted inhibition curve with a large enough effect, not every such curve was filed as active; inconclusive = small, poorly fitted or top-dose-only effect, or another doubt; inactive = no such curve, though single readings can be large or run the other way;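 also: 0% = wells with enzyme and -100% = buffer wells without enzyme; nearly all actives have a fitted effect of over 50% in size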
Epigenetic derep: regulators of epigenetic silencing causing reporter derepression in mouse cells | murine LDR cells, GFP reporter derepression, 30 h | AID 1865 | Potency, µM (series often up to 53.9 µM), for the others: at the top dose GFP activation, actives largely listed as activators | 280,000 tested, 0.2% active; also: % of control where 0% means no effect; nearly all actives have a fitted effect of over 60% in size
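In this reporter-derepression format, murine cells bearing a silenced integrated CMV-GFP locus incubate with test compound (30 h, 37 C), then are washed and imaged; fluorescent objects of 20–120 um count as induced cells.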
GCN5L2 inh: GCN5L2 (KAT2A) acetyltransferase inhibition; Potency, µM (highest dose often 58.9 µM), without a hit: top-dose activity change, negative = inhibition, actives largely listed as inhibitors; AID 504327; GCN5L2 HAT assay, ThioGlo1 CoA-SH fluorescence; Q92830; 390,000 tested, 0.21% active; also: % is scaled to controls: 0 for no effect and ±100 for the full control effect
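qHTS, 1536-well. 20nM enzyme, pH 7.5 HEPES/EDTA/Tween-20 buffer; 15 min compound preinc., RT. Start: 75uM H3(1-25), 70uM AcCoA, 50uM ThioGlo1. Read Ex340/Em540 at t=0 (autofluorescence flag) and t=20 min.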
IMPase Li inh: membrane-permeable IMPase blocker, potentiated with lithium | Potency, µM (top dose mostly 59.4 µM), without a hit: at the top dose activity, negative = IMPase inhibition, most hits filed as inhibitors | CHO-M1 cells, IP1 TR-FRET (IP-One), carbachol + lithium | 210,000 tested, 0.35% active;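 also: IP1 builds up when IMPase is blocked and the TR-FRET signal falls; plate controls were basal vehicle for no effect and high inhibitor control for full effect; nearly all actives have a fitted effect of over 50% in size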
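CHO-M1, 2000 cells/well, 16–30 h culture; cpd + low Li+, 30 min 37C; lysis with d2-IP1/Eu-anti-IP1 Ab, 10 min RT; TR-FRET 665/620 ratio and 620 channel; AC50 via Hill.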
NPSR antagonist: neuropeptide S receptor (human) antagonism, cAMP. Q6W5P4. CHO-NPSR cells, cAMP TR-FRET, antagonist mode. Potency, µM (series often up to 38.3 µM), for inactives: at the top dose activity change, negative = inhibition, actives largely listed as inhibitors. 220,000 tested, 1% active; also: % is scaled to controls: 0 for no effect and ±100 for the full control effect; nearly all actives have a fitted effect of over 50% in size
Target sequence (Q6W5P4 whole entry, looked up): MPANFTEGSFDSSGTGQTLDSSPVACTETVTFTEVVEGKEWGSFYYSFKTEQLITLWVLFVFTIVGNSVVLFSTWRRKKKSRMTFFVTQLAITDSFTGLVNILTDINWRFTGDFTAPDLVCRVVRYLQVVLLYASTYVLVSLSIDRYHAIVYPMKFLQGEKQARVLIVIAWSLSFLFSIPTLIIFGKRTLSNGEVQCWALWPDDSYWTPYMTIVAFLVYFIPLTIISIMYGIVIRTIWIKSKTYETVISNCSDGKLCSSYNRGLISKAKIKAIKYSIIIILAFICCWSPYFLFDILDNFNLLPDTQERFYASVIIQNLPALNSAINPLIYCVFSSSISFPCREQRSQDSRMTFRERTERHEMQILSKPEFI
Active calls of the source: *; ? = inconclusive; / = no result shown; ! = a repeat was not active; [ ] = dose if it differs, or a comment. Unless noted, calls follow the shape of the dose curve; as a rule, active = well fitted curve in the direction sought with a large enough effect; inconclusive = small, poorly fitted or top-dose-only effect, or another doubt; inactive = no such curve, though single readings can be large; an effect the other way counts as inactive or inconclusive. Potency is read from the fitted curve at half-maximal effect.

SMILES	Sfp PPTase inh	JMJD2E inh	Epigenetic derep	GCN5L2 inh	IMPase Li inh	NPSR antagonist
COc1ccc(N2CCN(C(C)C(=O)N3CCc4ccccc43)CC2)cc1 (stereo unspecified)	1%	/	/	-20%	/	/
CCOC(=O)C1CCN(Cc2ccc(O)c3ncccc23)CC1	11%	8.9µM*	5.6µM*	1%	0%[38.3 µM]	2.5µM*
Cn1c(=S)c2[nH]c(SCCN3C(=O)c4ccccc4C3=O)nc2n(C)c1=O	/	/	/	/	1%	/
NC(=O)C[C@@H](N)C(=O)O	3%	/	1%	-8%	-10%	/
CCCCCCC(=O)N(O)C1CC(=O)N(Cc2ccccc2)C1=O (stereo unspecified)	50µM*	?	-3%	-2%	11%[38.3 µM]	-10%[46.1 µM]
COc1ccccc1CNc1ncncc1-c1ccc(N(C)C)cc1	-6%	?	0%	-9%	5%	/
COc1ccccc1NC(=O)Cc1nnc(SCC(=O)Nc2ccc(F)cc2F)n1C	15%	/	/	-1%	/	/
c1ccc(CNCCC(Cc2ccccc2)c2ccco2)cc1 (stereo unspecified)	0%	5%	-1%	2%	/	-13%
O=C(NCC1CCCCC1)c1nnc(C(=O)NCC2CCCCC2)c2c1[nH]c1ccccc12	-28%	-4%	0%	/	4%	/
O=C(NC[C@H]1CCCCN1)c1cc(OCC(F)(F)F)ccc1OCC(F)(F)F	-6%	0%	2%	/	2%	/
CCCCS(=O)(=O)/C=C\C=C/S(=O)(=O)CCCC	11µM*	-7%	2%	-7%	19%	5µM*
COC(=O)c1cc(CSc2nnc(NC3CCCCC3)s2)oc1C	32µM*	6%	0%	-3%	46%[38.3 µM]	2%[46.1 µM]
CN(C)CCCn1c(=O)n(Cc2ccco2)c(=O)c2c3c(sc21)CCCCC3	20µM*	-2%	-1%	-3%	/	17%
CC(C)c1ccc(NC(=S)Nc2ccc3cn[nH]c3c2)cc1	10%	?	1%	-8%	18%	-8%
CN(C)c1ccc(O)c2c1CC1CC3[C@@H](N(C)C)C(=O)C(C(N)=O)C(=O)[C@]3(O)C(=O)C1C2=O (stereo partly specified)	/	/	/	-28%	/	/
Cc1ccccc1NC(=O)C(=Cc1ccc(C(=O)O)cc1)C(=O)Nc1ccccc1C	-21%	-9%	2%	-6%	1%	4µM*
CC1CN(C(=S)NC(=O)c2ccc([N+](=O)[O-])cc2)CC(C)O1 (stereo unspecified)	4%	-2%	-2%	-6%	-6%[38.3 µM]	?
CCCc1cnc2c(c1SCC(=O)N(C)c1ccccc1)c(=O)n(C)c(=O)n2C	/	/	0%	5%	/	/
CN(C)c1ccc(/C=C2\C(=O)Nc3ccccc32)cc1	56µM*!	-5%	?	-25%	23%	?
COc1cc(-c2ccc(N=C=O)c(OC)c2)ccc1N=C=O	/	/	/	/	15%	/
O=C1CC(c2ccco2)CC2=C1C1c3ccccc3C(=O)N1c1ccccc1N2 (stereo unspecified)	20µM*	-6%	0%	-4%	36%[38.3 µM]	-30%[46.1 µM]
COc1ccc(C(=O)CSc2ccc(-c3ccco3)nn2)cc1	16µM*	?	0%	34%	-2%	1%
CC(C)N(CC#CCC1(O)c2ccccc2-c2ccccc21)CCO	50µM*	?	-1%	-5%	10%	6%[46.1 µM]
Cc1cccc(CNc2ncnc3ccc(-c4ccc5c(ccn5C)c4)cc23)c1	/	/	/	-9%	/	/
CCOC(=O)c1cnc(SCC(=O)c2ccccc2)nc1N	45µM*	2%	-8%	3%	-5%[38.3 µM]	-3%[46.1 µM]
Cc1ccc(NC2=C/C(=N/S(=O)(=O)c3cccs3)c3ccccc3C2=O)cc1	-1%	3%	-2%	-4%	22%	10µM*
Cc1nnc(N/N=C\c2ccc(-c3ccccc3[N+](=O)[O-])o2)n1N	18µM*	2%	1%	-1%	25%	-7%
COc1ccc(NC2C=CS(=O)(=O)C2)c(OC)c1 (stereo unspecified)	79µM*	1%	-2%	-3%	13%[38.3 µM]	-20%[46.1 µM]
COCCn1c(-c2ccc(-c3ccccc3Cl)o2)nc2c1c(=O)[nH]c(=O)n2CC(C)C	18µM*	-3%	1%	-15%	/	-5%[46.1 µM]
Cc1ccc(C(=O)/C=C/c2ccc3c(c2)OCCO3)c(O)c1	-27%	-3%	1%	-2%	/	-5%
